From PubChem BioAssay AID504848 (National Center for Advancing Translational Sciences (NCATS), 2011)
Out of some 2,300 compounds screened, about 1,400 (61%) were called active. Roughly 29% stayed inconclusive and do not appear here. Calls come from the whole dose curve; as a rule, active = well fitted inhibition curve with a large enough effect; inconclusive = small, poorly fitted or top-dose-only effect, or effect the other way; inactive = no such curve, though single readings can be large or run the other way. So high a share suggests a set chosen from earlier hits. This is one part of the list.

assay: Confirmation screen for delayed death inhibitors of the malarial parasite plastid, 96 hour incubation; note: nearly all actives have a fitted effect of over 60% in size; settings: P. falciparum luciferase growth in erythrocytes; series mostly up to 28.7 µM
Text: The goal of this screen is to discover new antimalarial compounds that act by inhibiting the development of the apicoplast in the malarial parasite Plasmodium falciparum. The biochemical processes that make this organelle essential for erythrocytic stage parasites are not well understood. However, antibiotics, such as azithromycin and tetracycline, which target the apicoplast translational machinery, have a potent antimalarial effect. […] We have developed a cell-based assay that measures parasite growth based on the expression of an integrated copy of a firefly luciferase reporter. To detect small molecules that cause this "delayed death phenotype, erythrocytes infected with the luciferase-expressing parasites were incubated with compounds for either one or two generations, corresponding to 48 and 96 hours, respectively. Compounds that inhibit parasite growth in the second generation, but not the first, should be enriched in antimalarials that target the apicoplast. Growth inhibition is detected by a decrease in luciferase activity. MLPCN Grant: R21 NS059500 Assay Provider: David Fidock and Eric Ekland, Columbia University Keywords: NIH Roadmap, MLPCN, MLI, MLSMR, qHTS, NCGC, qHTS, malaria, luciferase, viability
Four microliters of culture medium (RPMI 1640 with 0.5% w/v Albumax (GIBCO), 24 mM sodium bicarbonate and 10 ug/mL gentamycin) were dispensed by a Multi-drop Combi into white solid 1536-well plates (Grenier) and 23 nL compound was added by a pin tool. Four microliters of infected erythrocytes (2% hematocrit, 0.1% parasitemia final concentration) in culture medium were dispensed and the plates incubated for 96 hours at 37 C in 5% CO2. Two microliters of luciferase detection reagent was added and luminescence was detected by a ViewLux (PerkinElmer) reader
Potency is the fitted concentration of half-maximal effect.

| SMILES | Potency |
| --- | --- |
| O=C(NCc1ccco1)c1cc2sccc2n1Cc1ccc(F)cc1 | 11.2 µM (active) |
| Oc1cccc2ccc(/C=C/c3ccccc3Br)nc12 | 2.24 µM (active) |
| O=C(CN1CCCCC1)N/N=C/c1ccc(Cl)cc1 | inactive |
| O=C(Nc1ccc(S(=O)(=O)NCc2ccco2)cc1)c1ccc2ccccc2n1 | 12.6 µM (active) |
| CCc1nc(SCC(=O)N2c3ccccc3CC2C)c2c(C)c(C)sc2n1 (configuration not stated) | 11.2 µM (active) |
| Cc1ccc(NC2=CC(=O)CC(C)(C)C2)cc1Cl | 12.6 µM (active) |
| COc1cc(-c2ccc(NC(=O)NC3CC3)c(OC)c2)ccc1NC(=O)NC1CC1 | 11.2 µM (active) |
| Cc1ccc(/C=N/NC(=O)CSc2nc3ccccc3c(=O)n2-c2ccccc2C)s1 | 6.31 µM (active) |
| COc1ccccc1NS(=O)(=O)c1ccc(NN=C2CCCC2)c([N+](=O)[O-])c1 | 11.2 µM (active) |
| COc1cc(OC)c2c(-c3cccc(-c4cccc(N)c4)c3)cc(=O)oc2c1 | 10 µM (active) |
| Cc1[nH]c(=O)c(C(=O)/C=C/c2ccccc2F)c2c1CCCC2 | 5.62 µM (active) |
| CCCc1c(NC(=O)Nc2ccc(F)cc2)cnn1-c1ccc(Cl)cc1 | 10 µM (active) |
| CCC1CCCCN1CCCNC(=O)c1ccc(CS(=O)(=O)c2ccc(Br)cc2)o1 (configuration not stated) | 5.01 µM (active) |
| CCC1CN(C(=O)N2CCC(C(=O)NCc3cccc(OC)c3OC)CC2)c2cc(C)ccc2O1 (configuration not stated) | 11.2 µM (active) |
| COc1cc(/C=C/C(=O)Nc2cccnc2)cc(OC)c1OC | 11.2 µM (active) |
| Cc1ccc(NC(=O)c2cc(C(C)(C)C)nn2Cc2ccccc2)cc1 | 12.6 µM (active) |
| COc1cc(C(=O)/C=C/c2cccnc2)ccc1O | 5.01 µM (active) |
| CCc1ccc(/C=C2\SC(=S)N(CCCC(=O)Nc3ccccc3C(=O)O)C2=O)cc1 | 15.8 µM (active) |
| Cc1ccc(C(=O)NNc2c3ccccc3nc3ccccc23)cc1 | 10 µM (active) |

| SMILES | Potency |
| --- | --- |
| c1ccc2c(c1)Nc1cc3ccccc3cc1S2 | 3.98 µM (active) |
| Cc1c(O)ccc2c(CN(C)Cc3ccccc3)cc(=O)oc12 | 12.6 µM (active) |
| CCN(CC)c1ccc(NC(=S)NC(=O)C2CCC2)cc1 | 11.2 µM (active) |
| C=CCN=c1scc(-c2ccc(F)cc2)n1/N=C/c1ccccn1 | 3.98 µM (active) |
| CCOC(=O)c1c(C)nc(C)c(C(=O)OCC)c1-c1ccc(Br)cc1 | 11.2 µM (active) |
| O=C(CCN1C(=O)/C(=C/c2ccccc2)SC1=S)NCCc1ccc(O)cc1 | inactive |
| NC(=O)C1CCN(CC(=O)Nc2cccc(C(=O)Nc3cccc(C(F)(F)F)c3)c2)CC1 | 1.12 µM (active) |
| Cc1cc(-c2ccc(C(C)C)c(S(=O)(=O)NCc3ccco3)c2)on1 | 14.1 µM (active) |
| Cn1c(=O)n(C)c2cc(NC(=O)CCl)ccc21 | 2 µM (active) |
| O=C(Cn1c(=O)oc2ccc(Cl)cc21)NC1CCCCC1 | 10 µM (active) |
| COc1cc2c(cc1OC)CN(C(=O)COc1ccccc1[N+](=O)[O-])CC2 | 14.1 µM (active) |
| C[C@H]1[C@@H](OC(=O)CCC(=O)O)OC2OC3(C)CC[C@H]4[C@H](C)CC[C@@H]1[C@@]24OO3 (some centres not stated) | 0.0355 µM (active) |
| O=C1c2cc(F)ccc2-n2c1nc1ccccc1c2=O | 0.158 µM (active) |
| Cc1ccc(C)c(-n2nnnc2Sc2nnnn2-c2ccccc2)c1 | 10 µM (active) |
| O=C(/C=C/c1c(F)cccc1Cl)c1ccc(O)cc1 | 12.6 µM (active) |
| COc1ccc(S(=O)(=O)Nc2cccc(-c3ccc(N4CCCCCC4)nn3)c2)c(OC)c1 | 11.2 µM (active) |
| CCN(CC)S(=O)(=O)c1ccc(N2CCc3ccccc3C2)nc1 | 14.1 µM (active) |
| Cc1ccc(Cl)cc1N1CCN(c2cccc[n+]2C)CC1 | 2 µM (active) |
| Cc1cc[n+]2cc(-c3cccc([N+](=O)[O-])c3)c(-c3cccc([N+](=O)[O-])c3)cc2c1 | 0.112 µM (active) |

| SMILES | Potency |
| --- | --- |
| Cc1cccc(-c2c(NC(=O)c3ccco3)oc3ccc(Cl)cc3c2=O)c1 | inactive |
| COc1ccc(N(C)S(=O)(=O)c2cccc(C(=O)NCc3ccc(C)cc3)c2)cc1 | 14.1 µM (active) |
| C/C(=N\NC(=S)Nc1cccc(C)c1)c1ccccc1 | 11.2 µM (active) |
| O=C1CS/C(=N/N=C\c2ccn[nH]2)N1 | 10 µM (active) |
| COc1ccc(OC)c(NC(=O)c2nc(S(=O)(=O)Cc3ccccc3)ncc2Cl)c1 | inactive |
| COCCN(C(=O)c1ccccc1F)c1nnc(-c2ccc(OC)cc2)s1 | 7.08 µM (active) |
| CC(C)(C)C(=O)/C(=C\c1cccc([N+](=O)[O-])c1)n1cncn1 | 10 µM (active) |
| O=C(OCC(=O)N1CCN(c2ccccc2)CC1)c1cc(Cl)ccc1[N+](=O)[O-] | inactive |
| O=C(Cc1cccs1)NCCc1ccc(Cl)cc1 | 5.62 µM (active) |
| CCOC(=O)CN1C(=O)/C(=C/c2c(F)cccc2Cl)Oc2ccccc21 | 12.6 µM (active) |
| CC(C)(C)c1cc(NC(=O)CCl)n(-c2ccccc2)n1 | 8.91 µM (active) |
| CCn1cc(C(=O)O)c(=O)c2cc(F)c(N/N=C/c3ccccc3)cc21 | 10 µM (active) |
| CN(c1ccccc1)S(=O)(=O)c1ccc(NC(=O)c2nc(S(C)(=O)=O)ncc2Cl)cc1 | inactive |
| Cc1ccc2nc(CNC(=O)C3CCC(=O)N(Cc4ccccc4F)C3)cn2c1 (configuration not stated) | 11.2 µM (active) |
| Fc1cc2nc(-c3ccncc3)[nH]c2cc1F | 3.16 µM (active) |
| Cc1ccc2c(c1)cc(C(=O)NCc1ccccc1)n2C | inactive |
| O=C(CCl)Nc1c2c(nn1-c1ccccc1)CSC2 | 2.24 µM (active) |
| COc1ccc(-c2c(C(C)=O)c(C)n(C)c2C)cc1 | 10 µM (active) |
| COc1cc(CN2CCN(Cc3c[nH]c4ccccc34)CC2CCO)cc(OC)c1 (configuration not stated) | 12.6 µM (active) |
